From PubChem BioAssay
Hits are enriched below; roughly 7.3% of the tested compounds scored in any of these assays.
HCMV antiviral – human cytomegalovirus inhibition; AID 1259415; HFF cells, HCMV-luciferase reporter, 72 h; active compounds read low; actives 4.5% (n = 410,000); activity change, negative = inhibition, % at 57.5 µM; in the data active means activity change below about -60%; inconclusive means no clear call, values can overlap the other calls; inactive means above about -39%
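Luciferase read-out from HCMV-luciferase-infected HFFs (MOI 1 PFU/cell) 72 h post infection at 37C; compounds added after 16 h cell attachment; activity normalized between buffer-only basal and Salinomycin (10uM) inhibitor controls.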
FMDV antiviral – blocks foot and mouth disease virus; FMDV antiviral cell-based qHTS; Potency, µM (series often up to 57.9 µM), inactives show at the top dose activity change, negative = inhibition, actives largely listed as inhibitors; actives 1.2% (n = 410,000); calls by dose curve; tested in HEK293T cells; further: read-out not given here; potency means the concentration at half of the fitted maximal effect; nearly all actives have a fitted effect of over 45% in size
AmpC inh detg – AmpC beta-lactamase inhibition with detergent present; P00811; AmpC hydrolysis of nitrocefin, absorbance 480 nm, 0.01% Triton; Potency, µM (highest dose often 114 µM), for the others: at the top dose activity change, negative = inhibition, most hits filed as inhibitors; actives 0.041% (n = 370,000); AID 485294;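 further: potency means the concentration at half of the fitted maximal effect; 0% = no-compound wells and -100% = no-enzyme wells; nearly all actives have a fitted effect of over 25% in size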
Target sequence (P00811 whole entry, looked up): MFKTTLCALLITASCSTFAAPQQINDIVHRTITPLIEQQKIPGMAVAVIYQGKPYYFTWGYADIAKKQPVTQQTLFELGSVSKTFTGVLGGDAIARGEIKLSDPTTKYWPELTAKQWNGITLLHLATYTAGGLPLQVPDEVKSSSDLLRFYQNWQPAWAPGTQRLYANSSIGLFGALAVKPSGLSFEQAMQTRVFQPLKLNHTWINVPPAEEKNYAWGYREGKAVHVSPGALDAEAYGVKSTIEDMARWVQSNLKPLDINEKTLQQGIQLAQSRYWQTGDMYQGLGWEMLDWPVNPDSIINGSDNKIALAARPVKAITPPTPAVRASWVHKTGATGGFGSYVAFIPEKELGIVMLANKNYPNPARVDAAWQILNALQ
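AmpC (5.3 nM in the dispensed reagent) in 20 mM phosphate pH 7.0 with 0.01% (detergent screen) or 0.0001% Triton X-100 was preincubated with compounds for 15 min at room temperature. Nitrocefin was then added from an 800 uM solution, and hydrolysis was followed at 480 nm.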
AmpC no deterg – blocks E. coli AmpC beta-lactamase in detergent-free assay; actives 0.52% (n = 330,000); P00811; AmpC nitrocefin hydrolysis, absorbance 480 nm, 0.0001% Triton; AID 485341; Potency, µM (doses to about 57.1 µM), for the others: at the top dose activity change, negative = inhibition, most hits filed as inhibitors;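 further: potency means the concentration at half of the fitted maximal effect; plate controls were no compound for no effect and no enzyme for full effect; nearly all actives have a fitted effect of over 20% in size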
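20 mM phosphate pH 7.0 + 0.01% (detergent screen) or 0.0001% Triton X-100; 5.3 nM AmpC reagent; cpd preinc 15 min RT; nitrocefin (800 uM stock) to start; A480 q20 s × 4 min; Activity was normalised to no-enzyme and no-compound control wells.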
HCV inh – HCV inhibition. Huh7.5.1 HCVcc-Cre infection, luciferase reporter, 44 h. Potency, µM (top dose mostly 41.8 µM), inactives show top-dose activity change, negative = inhibition, most hits filed as inhibitors. actives 3.4% (n = 340,000); further: potency means the concentration at half of the fitted maximal effect
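Infectious HCV cell culture screen: compound-treated cells (1,000/well, pre-plated 4 h) are infected with HCVcc-Cre at roughly 0.5 moi and grown 44 h. Infection is quantified by luciferase signal after 15 min substrate incubation at room temperature.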
Active calls of the source: *; ? = inconclusive; / = no result shown; ! = not confirmed by another sample. Unless noted, the call rests on the fitted dose curve; in most records, active means well fitted curve in the direction sought with a large enough effect; inconclusive means small, poorly fitted or top-dose-only effect, or another doubt; inactive means no such curve, though single readings can be large; an effect the other way counts as inactive or inconclusive. Unless noted, on the % scale 0 is the no-effect control and ±100 the full control effect.

SMILES | HCMV antiviral | FMDV antiviral | AmpC inh detg | AmpC no deterg | HCV inh
CC1(C)Cc2ccccc2-c2nnc(SCC(=O)N3CCN(c4ccccc4)CC3)n21 | -92* | ? | 5% | 48% | ?
CC1=C(C(=O)N2CCCCCC2)CC(CC(=O)NC(c2ccccc2)c2ccccc2)C(=O)N1Cc1ccccc1 (stereo unspecified) | -2 | -16% | / | / | /
Cn1c(SCc2ccccc2)nnc1-c1ccc(O)cc1 | -24 | 60% | -2% | -9% | 7%
COc1cccc(Cn2ncc3c4sc(B(O)O)cc4n(C)c3c2=O)c1 | / | / | 1.1µM* | 2.2µM* | /
C=C(C)COc1ccc(-c2[nH]ncc2-c2ccc(Br)cc2)c(O)c1 | -94* | -18% | -20% | -53% | ?
COc1cc(NCc2ccccc2)c2ncn(C(C)C)c2c1 | 22 | -14% | 9% | -4% | 10µM*
O=C1/C(=C/c2cccnc2)CCc2c1[nH]c1ccccc21 | -76* | 37% | 8% | -13% | -29%
C=CCNC(=O)c1ccc(N(Cc2ccc(Cl)cc2)S(C)(=O)=O)cc1 | -20 | -9% | ? | 52% | 5%
CCSc1ccccc1C(=O)N1CCN(c2ccc([N+](=O)[O-])cc2)CC1 | -30 | ? | -4% | 19% | 10µM*
C=CCc1c(C)nc2nc(SCC(=O)Nc3ccc(C)c(C)c3)nn2c1C | -100* | 0% | 7% | / | /
COC(=O)CCN(Cc1cccc(OC)c1OC)S(=O)(=O)c1ccccc1Br | -16 | / | / | / | /
O=C(CSc1nccn1C1CCCC1)Nc1ccc(C(F)(F)F)cc1 | -63* | -24% | -3% | / | /
CC(C)C[C@H]1CNC(=O)C(=O)N1C[C@@H]1CCCN1C[C@H](Cc1ccccc1)N1C[C@H](CC(C)C)N(CC2CCCCC2)C(=O)C1=O | 3 | / | / | / | /
O=C(COC(=O)C12CC3CC(CC(O)(C3)C1)C2)Nc1cccc(Br)c1 | -102* | 23% | -15% | 0% | 3%
COc1cc2ncnc(NCc3ccco3)c2cc1OC | -8 | -26% | -2% | -18% | -7%
CCCCN(C(=O)C1CCCO1)c1c(N)n(CCC)c(=O)[nH]c1=O (stereo unspecified) | 2 | -17% | / | -7% | 11%
O=C(O)Cc1csc(-c2ccccc2)n1 | -63* | 17% | 2% | -23% | -8%
O=C(Nc1ccc(CN2CCOCC2)cc1)c1ccc(Cl)cc1Cl | -38 | -11% | -19% | -6% | 10µM*
Cc1cc(OCc2cccc(S(=O)(=O)N3CCOCC3)c2)ccc1Cl | -21 | ? | -18% | 17% | ?
Cc1ccc2nc(SCC(=O)Nc3cccc(F)c3)nc(=O)n2c1 | -27 | -13% | 0% | -18% | ?
CCN1C(=O)c2ccccc2S(=O)c2ccc(C(=O)NCc3ccc(C(F)(F)F)cc3)cc21 (stereo unspecified) | 5 | / | / | / | /
CC(C)CC(=O)N1c2nc(C(C)C)nn2C2(CCCCC2)[C@@H]2CCCC[C@@H]21 | 40 | 0% | 9% | / | /
COc1ccc2cc3c(N)c(C(=O)NCc4ccco4)sc3nc2c1 | 29 | -2% | 0% | 0.32µM* | ?
O=C(C[C@@H]1C[C@H]2c3cc(NC(=O)NC4CCCCC4)ccc3O[C@H]2[C@H](CO)O1)NC1CCCCC1 | -20 | 0% | / | / | /
CCN(C)c1cc2c(c3c1ccn3C)C1CCC2C1 (stereo unspecified) | -1 | -12% | / | / | /
SMILES | HCMV antiviral | FMDV antiviral | AmpC inh detg | AmpC no deterg | HCV inh
Cc1cccc(C(=O)NCC(=O)OCCOc2ccccc2Cl)c1 | -30 | 0% | -12% | -11% | 6%
N#CC(=C(O)COC(=O)CCCNC(=O)c1ccc(Cl)cc1)c1nc2ccccc2[nH]1 | 44 | -7% | / | / | 1%
NC(CCc1ccccc1)c1csc(NC(=O)Nc2ccccc2Oc2ccccc2)n1 (stereo unspecified) | -12 | ? | / | / | /
O=C(Nc1cccc(S(=O)(=O)N2CCCCC2)c1)c1ccccc1NS(=O)(=O)c1ccc(F)cc1 | -98* | ? | -2% | -40% | ?
O=C(c1cc(-c2ccccc2)nn1-c1ccccc1)N1CCN(S(=O)(=O)c2ccc(F)cc2)CC1 | -77* | -6% | ? | -18% | ?
CS(=O)(=O)N1CCC(C(=O)N2CCN(c3cccc(Cl)c3)CC2)CC1 | -33 | -11% | -13% | 19% | 13%
O=C(Cn1c(=O)n(CCCS(=O)(=O)C2CCCCC2)c(=O)c2ccccc21)Nc1ccccc1C(F)(F)F | 12 | -22% | 6% | / | /
NNC(=O)Cn1nc(Cc2ccccc2)n(N)c1=O | -6 | -10% | -4% | 1% | 4%
O=C(NC1CCCCCCC1)c1ccccc1O | 91 | -12% | ? | -37% | -1%
Nc1nc(-c2ccc(Oc3ccccc3)cc2)cs1 | 25 | 22% | -8% | -53% | 10µM*
COc1ccc(Nc2cc(C)nc3ncnn23)c(OC)c1 | 76 | 5% | -14% | -21% | 23%
Cc1ccc(NC(=O)C(OC(=O)c2cc(C)oc2C)c2ccccc2)cc1 (stereo unspecified) | -61* | 16% | -14% | -38% | -6%
CCCOC(=O)/C(=C\c1ccc([N+](=O)[O-])o1)NC(=O)c1ccccc1 | -12 | -1% | -8% | -28% | 14µM*
COc1ccc(Oc2nc(C)nc3c2oc2ccccc23)cc1 | -68* | ? | -13% | 133% | 8.9µM*
CCOC(=O)c1ccccc1Nc1cn(C(C)=O)c2ccccc12 | -3 | -19% | 0% | -8% | 0%
CC(C)n1c(SCC(=O)Nc2nc3c(s2)CCCC3)nc2c1c(=O)n(C)c(=O)n2C | -60* | 25µM* | -14% | 62% | -3%
C=C(C)COc1ccc(-c2[nH]ncc2-c2ccccc2OC)c(O)c1 | -21 | -30% | ? | -20% | ?
CC(C)(C)c1ccc(C2CC2C(=O)N/N=C\c2ccc[nH]2)cc1 (stereo unspecified) | -100* | -19% | 8% | -40% | 0.56µM*
Cc1ccc(CN(Cc2ccccn2)C(=O)Nc2c(F)cccc2F)cc1 | ? | -18% | ? | -1% | -6%
COc1ccccc1/C=C/C(=O)N1CCOCC1 | -72* | 1% | 4% | -6% | 4%
Cc1cnc(N=Nc2ccccc2)[nH]1 | -31 | 51% | / | / | -26%
O=C(NC(=O)c1c(Cl)cccc1Cl)Nc1ccc(Oc2cccnc2)nc1 | -25 | -10% | -2% | 4% | 0%
COc1ccc(-c2csc(NC(=O)COc3ccc(N(C)S(=O)(=O)c4ccc(C)cc4)cc3)n2)cc1 | ? | ? | -4% | -38% | ?
COc1ccccc1N1CCN(c2ncc3c(n2)CCN(Cc2ccccc2F)C3)CC1 | 1 | -12% | 3% | / | /
CCc1nnc(NC(=O)c2cccc(C(=O)Nc3nnc(CC)s3)n2)s1 | -92* | ? | 0% | -34% | 1.1µM*
Nc1nnnn1/N=C/C=C/c1ccccc1 | 4 | 33% | ? | -21% | 7%
